PubChem BioAssay AID651610 (Broad Institute, 2012)
The whole screen tested about 360,000 compounds, of which about 3,900 (1.1%) were called active. Shown is part of a subset that was picked to be rich in actives. A number with no mark means an inactive call.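 How the source made its calls: active means mean replicate inhibition score of at least 50 and every replicate individually at or above 50; inconclusive means only one of the two criteria met; inactive means mean below 50 and not all replicates reaching 50.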

Test: blockers of JRFL envelope-mediated fusion – HeLa-JRFL effector, CEM21 target cells, luciferase, primary screen (AID 651610);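 further: 0% = plate neutral controls and 100% = maraviroc near 300 nM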
Details: HeLa-JRFL Env/CEM21 cell fusion, stronger effect = higher value; at 16.7 µM unless noted

SMILES | inhibition
S=C(NCc1ccc(Cl)cc1)NC12CC3CC(CC(C3)C1)C2 | 103% [at 12.3 µM] (active)
COc1ccccc1-c1cnc2c(c1)C(=O)N([C@@H](C)CO)C[C@H](C)[C@H](CN(C)C(=O)c1ccncc1)O2 | 2.54%
C[C@@H]1CN([C@@H](C)CO)C(=O)c2cc(NC(=O)Cc3ccccc3)ccc2O[C@@H]1CN(C)S(=O)(=O)c1ccccc1 | -22.1%
Cc1ccc(S(=O)(=O)N(C)C[C@@H]2OCCCC[C@H](C)Oc3ccc(NS(=O)(=O)c4cn(C)cn4)cc3C(=O)N([C@H](C)CO)C[C@@H]2C)cc1 | -30.7%
Cc1ccc(S(=O)(=O)N(C)C[C@@H]2Oc3ncc(-c4cc5ccccc5o4)cc3C(=O)N([C@H](C)CO)C[C@@H]2C)cc1 | 73% (active)
COc1ccc(CCNC(=O)CSc2nc(-c3ccc(OC)c(OC)c3)ccc2C#N)cc1 | 4.49% [at 12.3 µM]
C[C@H]1CN([C@@H](C)CO)C(=O)c2cc(NC(=O)NC3CCCCC3)ccc2O[C@@H]1CN(C)S(=O)(=O)c1cccs1 | 7.17%
COc1ccc(-c2nn(C)c(=O)c3ccccc23)cc1NC(=O)COc1ccccc1 | 79.8% [at 12.3 µM] (active)
C[C@H]1CN([C@@H](C)CO)C(=O)c2cc(-c3cccc(C(=O)N(C)C)c3)cnc2O[C@H]1CN(C)S(=O)(=O)c1ccccc1 | -10.1%
C[C@H](CO)N1C[C@H](C)[C@@H](CN(C)C(=O)Nc2ccc3c(c2)OCO3)Oc2ccc(NS(=O)(=O)c3ccc(Cl)cc3)cc2CC1=O | -30.5%
C[C@@H]1NC(=O)[C@@]2(C)[C@@H](c3ccccc3)[C@H]3COc4ccccc4[C@@H]3N2C1=O | 1% [at 12.3 µM]
COCC(=O)N1C[C@H](C)[C@@H](OC)CN(C)C(=O)c2cc(NC(=O)c3ccc(OC)cc3)ccc2OC[C@H]1C | -0.959%
CN(C)c1nc(-c2cccnc2)nc(-c2ccc(Cl)cc2)c1C#N | -27.7% [at 12.3 µM]
CN(C)CC(=O)Nc1ccc2c(c1)[C@H]1C[C@H](CC(=O)NCc3ccccc3)O[C@@H](CO)[C@H]1O2 | -29.2%
COc1ccc(-c2cnc3c(c2)C(=O)N([C@@H](C)CO)C[C@H](C)[C@H](CN(C)C(=O)Cc2cccnc2)O3)cc1 | -3.34%
COC(=O)[C@H](CC(C)C)NS(=O)(=O)c1c(F)cccc1F | -17.9% [at 12.3 µM]
COc1ccc(NC(=O)Nc2ccc3c(c2)C(=O)N([C@H](C)CO)C[C@H](C)[C@H](CN(C)Cc2ccncc2)OCCCC[C@H](C)O3)cc1 | 58.1% (active)
C[C@@H]1CCCCO[C@H](CN(C)Cc2ccccc2)[C@@H](C)CN([C@H](C)CO)C(=O)c2cc(NS(C)(=O)=O)ccc2O1 | -1.64%
COc1ccc(C#Cc2cnc3c(c2)C(=O)N([C@H](C)CO)C[C@@H](C)[C@@H](CN(C)C(=O)CN(C)C)O3)cc1 | -3.11%
CC1(C(=O)N/N=C/c2cc3c(cc2Br)OCO3)CC1(Br)Br (stereo unspecified) | 102% [at 12.3 µM] (active)
CCOC(=O)N1CCN(Cc2nc(Cc3cccc(C(F)(F)F)c3)no2)CC1 | -3.49% [at 12.3 µM]

SMILES | inhibition
CCOc1c(CNCc2ccc(C(=O)O)cc2)cccc1OC | 1.89% [at 12.3 µM]
O=C(NCc1ccco1)c1cc2sccc2n1Cc1ccc(F)cc1 | 20.8% [at 12.3 µM]
C[C@H](CO)N1C[C@H](C)[C@@H](CN(C)C(=O)C2CC2)Oc2cc(C#CC3CC3)ccc2S1(=O)=O | 18.8%
CCNC(=O)N(CC)C[C@H]1N[C@@](CC)(C(=O)OC)[C@H]2C(=O)N(Cc3ccccc3)C(=O)[C@@H]12 | -2.99% [at 12.3 µM]
CSCc1nnc(NC(=O)c2ccc(S(=O)(=O)N3CCCCC3C)cc2)o1 (stereo unspecified) | -0.826% [at 12.3 µM]
O=C(C[C@H]1C=C[C@@H](NS(=O)(=O)c2ccc(F)cc2)[C@@H](CO)O1)NC1CCC1 | 11.3%
O=C(NCc1ccco1)c1ccc(Cn2c(=O)c3sccc3n(Cc3ccc(F)cc3)c2=O)cc1 | 78.1% [at 12.3 µM] (active)
Cc1noc(C)c1-c1ccc(C(=O)NCc2ccncc2)c2occc12 | -7.55% [at 12.3 µM]
CC1CN(Cc2nc3c(c(=O)n(C)c(=O)n3C)n2Cc2cccc(Cl)c2)CC(C)O1 (stereo unspecified) | 7.96% [at 12.3 µM]
C[C@H]1CN([C@@H](C)CO)C(=O)Cc2cc(NC(=O)C3CC3)ccc2O[C@H]1CN(C)C(=O)Nc1ccc(C(F)(F)F)cc1 | 3.78%
CCN(CC)CCN(C(=O)c1ccc(N2C(=O)CCC2=O)cc1)c1nc2cc3c(cc2s1)OCO3 | 13.5% [at 12.3 µM]
C[C@H](CO)N1C[C@H](C)[C@H](CN(C)S(=O)(=O)c2cccs2)Oc2ccc(NS(=O)(=O)c3ccccc3)cc2C1=O | 37%
CCCCCCCCn1c2c(c(=N)c3c1CCC3)CCCC2 | 64.5% [at 12.3 µM] (active)
C[C@H]1CN([C@@H](C)CO)C(=O)Cc2cc(NC(=O)C3CC3)ccc2O[C@@H]1CN(C)S(=O)(=O)c1cccs1 | -4.09%
C[C@@H]1CCCCO[C@@H](CN(C)CC2CCCCC2)[C@H](C)CN([C@H](C)CO)C(=O)c2cc(NC(=O)C3CCCCC3)ccc2O1 | 68.4% (active)
C[C@@H](O)C#Cc1cnc2c(c1)C(=O)N([C@@H](C)CO)C[C@H](C)[C@H](CN(C)C(=O)c1ccccc1F)O2 | 5.54%
C[C@H]1CN([C@@H](C)CO)C(=O)c2ccccc2-c2ccccc2CO[C@H]1CN(C)S(=O)(=O)c1cccc(C#N)c1 | 56.8% (active)
COCC#Cc1cnc2c(c1)C(=O)N([C@@H](C)CO)C[C@@H](C)[C@@H](CN(C)C(=O)Nc1ccccc1OC)O2 | 2.09%
C[C@H](CO)N1C[C@H](C)[C@H](CN(C)S(=O)(=O)c2cn(C)cn2)Oc2ccc(NS(=O)(=O)c3ccccc3)cc2C1=O | 2.2%
C[C@H](CO)N1C[C@H](C)[C@@H](CN(C)C(=O)c2ccccc2)OCCCC[C@H](C)Oc2ccc(NC(=O)c3ccccc3)cc2C1=O | -52.7%
